The source of these data is PubChem BioAssay (NCI).

Test systems include NCI-H23 lung; NCI-H226 lung; NCI-H322M lung; NCI-H460 lung; NCI-H522 lung; A549/ATCC NSCLC; 786-0 renal; COLO 205 colon; DU-145 prostate; K-562 leukemia; MALME-3M melanoma; MDA-MB-231 breast; RXF 393 renal; SF-268 CNS; SF-295 CNS; SF-539 CNS; UACC-257 melanoma; M14 melanoma; HCT-15 colon.
What all share (assay): NCI-60 one-dose screen, 48 h (100 = growth as untreated, 0 = no growth, -100 = all killed)
What all share (conditions): 10 µM

SMILES strings stand for the structures. About 83,000 compounds went through this panel and 20% of them were active in at least one assay; those are over-represented in the sample as a whole.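 Cells were grown in 96-well plates and exposed to the test compound at a single concentration for 48 hours; results are reported as percent growth, with values below 10 considered active.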 Values without a mark were called inactive. The source made the active and inactive calls.

For the compound `CCCCCCCCCCCCCCCC(=O)OC1[C@@H](OC(=O)CCCCCCCCCCCCCCC)[C@@H](C(=O)N[C@@H](CCCCN)C(=O)OC)O[C@H]1n1cnc2c(=O)[nH]c(NC(=O)C(C)C)nc21` (stereo partly drawn), the growth in the assay with NCI-H23 lung is 97.8%; with NCI-H226 lung it was 102%; with NCI-H322M lung it was 89.6%; with NCI-H460 lung, 101%; with NCI-H522 lung it was 84.4%; in the assay with A549/ATCC NSCLC, 99.8%. For the same compound, the growth in the assay on 786-0 renal was 98.1%; with COLO 205 colon, 101%; in the assay on DU-145 prostate, 107%; in the assay with K-562 leukemia, 82.9%; in the assay on MALME-3M melanoma it was 98.5%; in the assay on MDA-MB-231 breast, 118%. Further, the growth with RXF 393 renal was 105%; in the assay with SF-268 CNS it was 97.1%; in the assay on SF-295 CNS, 108%; with SF-539 CNS it was 103%; with UACC-257 melanoma it was 90.1%; in the assay with M14 melanoma it was 93.7%. For the same compound, in the assay with HCT-15 colon, the growth is 96.6%.

As to `O=c1[nH]c(-c2ccc(Cl)cc2)nc2sc3c(c12)CCCC3`, the growth with NCI-H23 lung was 86.1%; in the assay on NCI-H226 lung, 78.1%; in the assay on NCI-H322M lung it was 114%; in the assay on NCI-H460 lung it was 52.2%; with NCI-H522 lung, 82.4%; in the assay with A549/ATCC NSCLC, 95.8%. Also, the growth in the assay on 786-0 renal was 95.7%; in the assay with DU-145 prostate, 63.9%; in the assay with K-562 leukemia it was 69.5%; in the assay with MALME-3M melanoma, 108%; in the assay with MDA-MB-231 breast, 97.8%; in the assay on RXF 393 renal, 89.1%. The growth in the assay on SF-268 CNS was 50.7%; in the assay on SF-295 CNS it was 32.9%; in the assay on SF-539 CNS, 72.1%; with UACC-257 melanoma it was 103%; with M14 melanoma it was 68.2%; with HCT-15 colon it was 81.1%.

Consider `CN1CCC(CNc2cc(C3(C(=O)Nc4cc(C(=O)Nc5ccc(Cl)c(C(F)(F)F)c5)ccc4F)CC3)ncn2)CC1`, for which the growth is 44% in the assay on NCI-H23 lung; 72.5% with NCI-H226 lung; 39.4% in the assay on NCI-H322M lung; 3.98% (active) in the assay on NCI-H460 lung; 46.6% in the assay with NCI-H522 lung; 13.4% in the assay on A549/ATCC NSCLC. The growth in the assay on 786-0 renal was -38.4% (active); with COLO 205 colon, -67.3% (active); with DU-145 prostate it was 40.5%; in the assay with K-562 leukemia, -60.3% (active); in the assay with MALME-3M melanoma, -67.7% (active); in the assay on MDA-MB-231 breast, -32.2% (active). The growth with RXF 393 renal is -46.8% (active); in the assay on SF-268 CNS it was 18.2%; in the assay on SF-295 CNS, -54.4% (active); in the assay with SF-539 CNS, -57.2% (active); with M14 melanoma it was -52% (active); in the assay with HCT-15 colon, -20.3% (active).

For the compound `O=C(Nc1cccc(-n2cc(-c3ccncc3)c(-c3ccc(O)c(Cl)c3)n2)c1)Nc1cccc(C(F)(F)F)c1`, the growth was -5.75% (active) with NCI-H23 lung; 57.5% in the assay with NCI-H226 lung; -10.3% (active) in the assay on NCI-H322M lung; -4.53% (active) in the assay on NCI-H460 lung; -6.25% (active) with NCI-H522 lung; -6.05% (active) in the assay on A549/ATCC NSCLC. In addition, the growth in the assay with 786-0 renal is 14.9%; in the assay with COLO 205 colon, 22.7%; in the assay with DU-145 prostate, 12.8%; in the assay with K-562 leukemia it was 2.72% (active); in the assay with MALME-3M melanoma, -24.1% (active); with MDA-MB-231 breast it was -22.1% (active). Moreover, the growth was -11.7% (active) in the assay with RXF 393 renal; 9.04% (active) in the assay with SF-268 CNS; -12.6% (active) in the assay on SF-295 CNS; -8.84% (active) in the assay with SF-539 CNS; -19% (active) in the assay on UACC-257 melanoma; -8.16% (active) with M14 melanoma. Further, in the assay on HCT-15 colon, the growth was 14.9%.

As for `O=C1/C(=C/c2ccc(Cl)cc2)SC(=Nc2ccc(Cl)cc2)N1Cc1nc2ccccc2[nH]1`, the growth in the assay with NCI-H23 lung was 78.7%; in the assay on NCI-H226 lung, 81.5%; with NCI-H322M lung, 95.4%; in the assay with NCI-H460 lung it was 85.3%; with NCI-H522 lung, 76.4%; in the assay on A549/ATCC NSCLC it was 70.8%. Moreover, the growth in the assay on 786-0 renal was 92.3%; in the assay on COLO 205 colon, 98%; in the assay with DU-145 prostate, 93.7%; in the assay with K-562 leukemia, 58.2%; with MALME-3M melanoma, 48.9%; with MDA-MB-231 breast it was 59.2%. Besides, the growth was 91.5% with RXF 393 renal; 74.4% with SF-268 CNS; 68.2% in the assay with SF-295 CNS; 101% in the assay with SF-539 CNS; 87.2% in the assay with UACC-257 melanoma; 92.4% in the assay on M14 melanoma. The growth in the assay with HCT-15 colon is 64.1%.

`O=C(Nc1cccc(-n2cc(-c3ccncc3)c(-c3cc(O)cc(Cl)c3)n2)c1)c1ccc(N2CCOCC2)c(C(F)(F)F)c1`: the growth with NCI-H23 lung was 15.4%; with NCI-H226 lung, 94.7%; with NCI-H322M lung it was 43.5%; in the assay on NCI-H460 lung it was -26% (active); in the assay with NCI-H522 lung it was 18.8%; in the assay with A549/ATCC NSCLC it was 9.62% (active). The growth in the assay on 786-0 renal was 36.6%; in the assay on DU-145 prostate, 38%; with K-562 leukemia, -15.5% (active); in the assay with MALME-3M melanoma, -26.9% (active); in the assay with MDA-MB-231 breast, -48% (active); with RXF 393 renal, -45.6% (active). In addition, the growth is 52.7% with SF-268 CNS; -35.4% (active) with SF-295 CNS; 2.4% (active) in the assay with SF-539 CNS; 9.38% (active) with UACC-257 melanoma; -20.7% (active) with M14 melanoma; 6.25% (active) in the assay with HCT-15 colon.

As to `c1ccc([C@H]2CN3CCSC3=N2)cc1`, the growth in the assay on NCI-H23 lung is 96.8%; in the assay on NCI-H226 lung, 97.4%; with NCI-H322M lung it was 101%; in the assay with NCI-H460 lung, 114%; with NCI-H522 lung, 90.8%; in the assay on A549/ATCC NSCLC, 102%. Also, the growth was 99.3% in the assay on 786-0 renal; 92.1% in the assay with DU-145 prostate; 91.8% in the assay with K-562 leukemia; 92.3% with MALME-3M melanoma; 101% with MDA-MB-231 breast; 101% in the assay with RXF 393 renal. Further, the growth is 111% in the assay on SF-268 CNS; 91.3% in the assay on SF-295 CNS; 87.8% with SF-539 CNS; 104% with UACC-257 melanoma; 85.8% with M14 melanoma; 108% with HCT-15 colon.

For `O=C1NC(=O)N(Cc2ccccc2)CC1Br` (stereo not drawn), the growth in the assay with NCI-H23 lung is 52.6%; in the assay on NCI-H226 lung it was 83.2%; with NCI-H322M lung, 104%; in the assay on NCI-H460 lung, 96.7%; with NCI-H522 lung, -9.22% (active); in the assay on A549/ATCC NSCLC, 102%. Further, the growth in the assay on 786-0 renal was 63%; with COLO 205 colon, 64.9%; in the assay with DU-145 prostate, 104%; with K-562 leukemia, 37.4%; with MALME-3M melanoma, 77.8%; in the assay on MDA-MB-231 breast, 89.3%. Moreover, the growth in the assay on RXF 393 renal is 68%; with SF-268 CNS, 80.2%; in the assay with SF-295 CNS, 136%; in the assay with SF-539 CNS, 86.5%; with UACC-257 melanoma it was 82.1%; in the assay with M14 melanoma, 11.4%. The growth with HCT-15 colon was 45.2%.
